# Measured values as given in PubChem BioAssay (NCI).
# About 83,000 compounds went through this panel and 20% of them were active in at least one assay; those are over-represented in the sample as a whole.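 Plates (96-well) were seeded with cells, treated with compound at one concentration, and incubated for 48 hours before percent growth was determined.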 Unmarked numbers belong to inactive results. The source made the active and inactive calls. Rule for the calls: active = growth percent below 10; inactive = the rest.
# System: MOLT-4 leukemia
# Assay: NCI-60 one-dose screen, 48 h (100 = growth as untreated, 0 = no growth, -100 = all killed)
# Conditions: 10 µM unless noted
row,Compound,growth
1,COC(=O)[C@]12CC[C@@H](C)[C@H](C)[C@@H]1C1=CC[C@@H]3[C@@]4(C)C[C@@H](OC(C)=O)[C@H](O)[C@@](C)(COC(C)=O)[C@@H]4[C@H](O)C[C@@]3(C)[C@]1(C)CC2,-34.3% (active)
2,N#Cc1c(-c2ccco2)nc2c(c(-c3ccccc3)nn2-c2ccccc2)c1-c1ccc(O)cc1,9.84% (active)
3,CC(=O)c1c(C)[nH]c(-c2nc3ccc(N4CCN(C)CC4)cc3[nH]2)c1-c1ccc2c(c1)OCCO2,58.3%
4,COc1ccc(C(=O)c2ccc(C)cc2)c(OC)c1OC,46.8%
5,C[C@H]1OC(=O)/C=C/[C@@H](O)[C@@H](O)CCCCCCCC[C@@H]1O,106%
6,COc1ccccc1-n1cnc(N)c1C(=O)c1cc(OC)c(OC)c(OC)c1,50.8%
7,COc1ccc(/C=C(\C#N)c2cc3ccccc3n2S(C)(=O)=O)cc1,89.8%
8,Cc1cccc2c1NC(=O)[C@@]21[C@H](C(=O)c2ccccc2)[C@]2(C(=O)Nc3ccccc32)[C@H]2CCCN21,12.3% [100 µM]
9,N=c1ccc2nc3c(cc(N)c4ccccc43)oc-2c1,-44% (active)
10,COc1cccc(-c2nn(-c3ccccc3)cc2-c2ccnc(NCCCNS(=O)(=O)c3ccc(Br)cc3)c2)c1,23.5%
11,Cc1ccc(-c2nn(Cc3cn(-c4cc(C)nc5ccccc45)nn3)c3ncnc(N)c23)cc1,49.9%
12,COc1ccc2c(c1)c1nc3cc(C)c(C)cc3nc1n2CCN(C)C,0.921% (active)
13,CC(=O)n1c(/C(C#N)=C/c2ccc(N(C)C)cc2)cc2ccccc21,33.1%
14,C[C@H]1[C@H]2C3=CC[C@@H]4[C@@]5(C)C/C(=C/c6ccco6)C(=O)C(C)(C)[C@@H]5CC[C@@]4(C)[C@]3(C)CC[C@@]2(C(=O)N2CCOCC2)CC[C@@H]1C,6.22% (active)
15,Fc1ccc(Nc2ccc3c(OCCCN4CCOCC4)cccc3n2)cc1F,53%
16,COc1cccc(-c2nn(-c3ccccc3)cc2-c2ccnc(NCCNS(=O)(=O)c3ccc(C(F)(F)F)cc3)c2)c1,-16.7% (active)
17,Cn1cnc2c1c(=O)n(CCC(=O)Nc1ccc(F)cc1)c(=O)n2C,106%

row,Compound,growth
1,COCCNC1=C(Cl)C(=O)c2ccccc2C1=O,108%
2,CCCCn1c(-c2ccc(O)cc2)cn2c3c(=O)[nH]c(=O)n(C)c3nc12,58.6%
3,Cc1ccc(N(CC(=O)Nc2ccc(S(=O)(=O)NC3CCN(C)CC3)cc2)S(=O)(=O)c2ccc(Cl)cc2)cc1,70.5%
4,CC(=O)OC[C@]12CC[C@@H](/C(C)=N/O)[C@@H]1[C@H]1CC[C@@H]3[C@@]4(C)CCCNC(C)(C)[C@@H]4CC[C@@]3(C)[C@]1(C)CC2,35.6%
5,Clc1ccc(Cn2cc(-c3nc4ccc(Br)nc4n3Cc3ccc(Cl)cc3)c3cccnc32)cc1,59.3%
6,CN1CCN(CCOc2ccc(-c3cnc4c(-c5cccc(F)c5)cnn4c3)cc2)CC1,16.6%
7,CN1CCN(c2nc(-c3csc(-c4cccs4)n3)cc3ccccc23)CC1,9.46% (active)
8,CCN(CC)CCCCCCNc1ccnc2cc(Cl)ccc12,101%
9,CCCCCCCC(=O)SCC/C=C/[C@@H]1CC(=O)NCc2cccc(n2)CN(Cc2ccc(Cl)cc2)CC(=O)N[C@@H](C(C)C)C(=O)O1,3.43% (active)
10,c1cc(N2CCCC2)c2nc(-c3[nH]ncc3Nc3ncnc4[nH]ccc34)[nH]c2c1,1.93% (active)
11,COc1ccc(C2=NN(c3nc(-c4ccc(OC)cc4)c(C#N)c(=O)n3C)C(=O)CC2)cc1,96.6%
12,Cc1ccc(S(=O)(=O)Nc2ccc(-c3cc(-c4cccc(F)c4)c(C#N)c(N)n3)cc2)cc1,9.77% (active)
13,CC(C)(C)c1ccc(OCCCCCCCN2CCNCC2)cc1,0.604% (active)
14,COC(=O)CNc1nc(N(C)O)nc(N(C)O)n1,25.9%
15,COc1cc2ncnc(Nc3ccc(Oc4ccnc(C)c4)c(C)c3)c2cc1NC(=O)CC1CCSS1 (centres undefined),-56.8% (active)
16,C=C(C)[C@@H]1CC[C@]2(C)[C@H](CC[C@@H]3[C@H]4[C@H]5OC[C@@]4(CCC5(C)C)CC[C@]32C)[C@@]1(C)CCCN,10.5%
17,c1ccc(-c2nc(Nc3ccc(-c4nc5ccccc5[nH]4)cc3)nc(N3CCOCC3)n2)cc1,-37.8% (active)
